In PubChem BioAssay:
The source made the active and inactive calls. Unless noted, no rule for the calls is given here.

Tests used:
[1] = test system: Wnt5a (protein binding on small-molecule microarray); assay: Wnt5a binders on small-molecule microarray, primary screen, biophysical, 635/667 nm fluorescence (AID 1142); conditions: 635 nm fluorescence, higher = more signal;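 also: fluorescence read at 667 nm with signal to noise per printed feature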
[2] = cell viability in Huh7 cells, primary screen, cytotoxicity control for HCV replication inhibitor project, CellTiter-Glo luminescence, basal, 48 h (AID 1143); conditions: Huh7 HCV replicon, higher = more signal, called active from +8 up or from −8 down;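 also: Huh7 hepatoma cells carrying a hepatitis C replication reporter with no stimulus; test concentration not given here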
[3] = P. aeruginosa biofilm formation inhibitors, primary screen, PAO1 strain, BacTiter-Glo luminescence, LB-PBS (AID 1144); conditions: 12 h, higher = more signal
[4] = CREB reporter modulators without forskolin, primary screen, cell-based, PC12, CRE-LacZ reporter, unstimulated (AID 1145); conditions: no forskolin, luminescence, 4.5 h, higher = more signal, called active from +8 up or from −8 down
[5] = CREB reporter modulators under forskolin, primary screen, cell-based, PC12, CRE-LacZ reporter, forskolin-stimulated (AID 1146); conditions: luminescence, 4.5 h, higher = more signal, called active from +8 up or from −8 down;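 also: PC12 cells with 6xCRE LacZ reporter stimulated by forskolin 10 µM; beta-galactosidase reporter signal reflecting CREB driven transcription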
[6] = target: Streptavidin (Streptomyces avidinii) (UniProt P22629); assay: streptavidin binders on small-molecule microarray, primary screen, artefact control for SMM compound annotation, biophysical, 635/667 nm fluorescence (AID 1147); conditions: streptavidin binding, higher = more signal;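 also: signal reflects streptavidin binding to arrayed compounds as a control protein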
Sequence of Streptavidin (Streptomyces avidinii) (P22629 whole entry, looked up): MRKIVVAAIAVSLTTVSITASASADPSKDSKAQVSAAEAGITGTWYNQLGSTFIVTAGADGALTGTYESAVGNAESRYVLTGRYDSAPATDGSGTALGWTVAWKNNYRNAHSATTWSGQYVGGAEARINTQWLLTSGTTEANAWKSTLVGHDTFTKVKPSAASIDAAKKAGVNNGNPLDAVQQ

[7] = small-molecule binders of probe aInhba, primary screen, biochemical, small-molecule microarray, 635/667 nm fluorescence (AID 1148); conditions: higher = more signal;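 also: score merges 667nm spot fluorescence with signal-to-noise for antibody binding to printed compounds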
Torsin-1A (Homo sapiens) [8] = target: Torsin-1A (Homo sapiens) (UniProt O14656); assay: torsin A binders from cell lysate, primary screen, small-molecule microarray, wild-type, 635/667 nm (AID 1149); conditions: COS7 hTOR1A-WT lysate, 635 nm fluorescence, higher = more signal
Sequence of Torsin-1A (Homo sapiens) (O14656 whole entry, looked up): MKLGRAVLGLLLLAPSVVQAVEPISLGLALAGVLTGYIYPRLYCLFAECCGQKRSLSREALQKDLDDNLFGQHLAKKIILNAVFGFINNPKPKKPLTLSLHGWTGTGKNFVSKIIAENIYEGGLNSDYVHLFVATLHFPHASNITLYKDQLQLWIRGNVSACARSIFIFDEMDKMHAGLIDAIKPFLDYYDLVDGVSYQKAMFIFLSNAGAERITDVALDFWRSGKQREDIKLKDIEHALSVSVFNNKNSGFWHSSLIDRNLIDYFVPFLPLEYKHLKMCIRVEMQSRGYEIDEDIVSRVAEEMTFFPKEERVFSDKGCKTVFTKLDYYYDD

Torsin-1A (Homo sapiens) [9] = target: Torsin-1A (Homo sapiens) (UniProt O14656); assay: small-molecule binders of mutant TOR1A in lysate, primary screen, cell lysate, small-molecule microarray, COS7 lysate, 635/667 nm fluorescence (AID 1150); conditions: COS7 hTOR1A mutant lysate, 635 nm fluorescence, higher = more signal;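 also: score pools 667 nm emission and signal to noise measuring lysate protein binding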
[10] = test system: Sonic hedgehog protein (Shh); assay: small-molecule binders of Shh protein, primary screen, biochemical, small-molecule microarray, 635/667 nm fluorescence (AID 1151); conditions: small-molecule microarray binding, 635 nm fluorescence; higher = more signal;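 also: Shh protein binding to compounds spotted on small-molecule microarray slides; score combines spot fluorescence intensity with signal-to-noise across triplicate slides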
[11] = E. coli DRC41 culture turbidity changes, primary screen, E. coli filamentation inducer project, strain DRC41, OD650, 48 h (AID 1152);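 also: E. coli MC1000 strain DRC41 lacking acrAB efflux pump and sulA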; conditions: E. coli DRC41 (acrAB sulA), higher = more signal, called active from +8 up or from −8 down
[12] = small-molecule binders of probe aLefty1, primary screen, biochemical, small-molecule microarray, 635/667 nm fluorescence (AID 1153); conditions: higher = more signal;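 also: score merges spot fluorescence with signal-to-noise ratio from the scanned slide images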
[13] = PSAC antagonists in infected red cells, primary screen, cell-based, P. falciparum Indochina, OD700, 1 h (AID 1154); conditions: P. falciparum Indochina infected RBC osmotic lysis, higher = more signal, called active from +8 up or from −8 down
[14] = PSAC antagonists in infected red cells, primary screen, cell-based, P. falciparum Indochina, OD700, 2 h (AID 1155);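 also: lysis reports solute entry through the parasite surface anion channel PSAC; channel blockers reduce lysis of infected cells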; conditions: P. falciparum Indochina infected erythrocytes, osmotic lysis OD700; higher = more signal, called active from +8 up or from −8 down
[15] = osmotic lysis modulators in infected erythrocytes, primary screen, PSAC antagonist project, cell-based, P. falciparum Indochina, OD700, 3 h (AID 1156); conditions: higher = more signal, called active from +8 up or from −8 down
[16] = PSAC antagonists in infected red cells, primary screen, cell-based, P. falciparum Indochina, OD700, 18 h (AID 1157); conditions: P. falciparum Indochina infected erythrocytes, osmotic lysis OD700, 18 h; higher = more signal, called active from +8 up or from −8 down
[17] = modulators of S6 phosphorylation in cells, primary screen, cell-based, A549, cytoblot, luminescence, serum-stimulated (AID 1158); conditions: A549 phospho-S6 cytoblot, 5 h, higher = more signal;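 also: serum-stimulated A549 lung adenocarcinoma cells; signal is phosphorylated S6 detected by cytoblot immunostaining with HRP secondary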
[18] = target: NADPH oxidase 2 (Homo sapiens) (UniProt P04839); assay: NOX2-dependent H2O2 signal modulators, primary screen, NOX inhibitor project, cell-based, HEK293-NOX2, PMA-stimulated, Amplex Red fluorescence (AID 1159); conditions: 45 min, higher = more signal, called active from +8 up or from −8 down; also: test concentration not given here
Sequence of NADPH oxidase 2 (Homo sapiens) (P04839 whole entry, looked up): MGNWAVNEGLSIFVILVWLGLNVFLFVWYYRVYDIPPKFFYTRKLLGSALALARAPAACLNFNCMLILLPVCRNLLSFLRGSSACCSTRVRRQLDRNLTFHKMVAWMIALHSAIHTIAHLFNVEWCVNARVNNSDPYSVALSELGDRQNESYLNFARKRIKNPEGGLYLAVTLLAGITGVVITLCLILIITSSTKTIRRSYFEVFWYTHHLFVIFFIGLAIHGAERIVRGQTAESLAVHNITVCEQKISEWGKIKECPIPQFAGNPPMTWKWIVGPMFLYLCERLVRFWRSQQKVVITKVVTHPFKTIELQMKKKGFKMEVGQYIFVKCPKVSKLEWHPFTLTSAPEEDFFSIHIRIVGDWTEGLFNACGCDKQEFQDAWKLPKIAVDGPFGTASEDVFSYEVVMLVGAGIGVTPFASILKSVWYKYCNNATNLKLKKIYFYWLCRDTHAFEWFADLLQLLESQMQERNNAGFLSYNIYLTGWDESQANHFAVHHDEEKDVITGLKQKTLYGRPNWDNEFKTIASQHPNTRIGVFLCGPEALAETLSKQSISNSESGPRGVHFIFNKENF

[19] = target: NADPH oxidase 4 (Homo sapiens) (UniProt Q9NPH5); assay: NOX4-dependent H2O2 signal modulators, primary screen, NOX inhibitor project, cell-based, HEK293-NOX4, tetracycline-induced, Amplex Red fluorescence (AID 1160); conditions: 45 min, higher = more signal, called active from +8 up or from −8 down
Sequence of NADPH oxidase 4 (Homo sapiens) (Q9NPH5 whole entry, looked up): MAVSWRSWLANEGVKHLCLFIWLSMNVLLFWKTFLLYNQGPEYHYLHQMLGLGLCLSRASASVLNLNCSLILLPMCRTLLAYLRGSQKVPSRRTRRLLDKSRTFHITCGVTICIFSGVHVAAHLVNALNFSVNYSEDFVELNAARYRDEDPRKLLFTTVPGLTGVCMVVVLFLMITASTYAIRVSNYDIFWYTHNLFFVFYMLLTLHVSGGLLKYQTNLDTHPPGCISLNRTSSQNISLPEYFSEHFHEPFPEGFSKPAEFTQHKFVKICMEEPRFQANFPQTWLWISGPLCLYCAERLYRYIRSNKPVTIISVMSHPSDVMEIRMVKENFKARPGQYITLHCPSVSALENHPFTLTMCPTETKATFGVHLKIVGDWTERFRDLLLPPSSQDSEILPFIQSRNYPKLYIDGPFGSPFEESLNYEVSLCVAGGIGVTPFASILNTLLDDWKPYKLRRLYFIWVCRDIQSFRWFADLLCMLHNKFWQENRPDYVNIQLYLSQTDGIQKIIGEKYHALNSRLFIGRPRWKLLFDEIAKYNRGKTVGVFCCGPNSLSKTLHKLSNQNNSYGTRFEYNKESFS

[20] = target: NADPH oxidase 5 (Homo sapiens) (UniProt Q96PH1); assay: NOX5-dependent H2O2 signal modulators, primary screen, NOX inhibitor project, cell-based, HEK293-NOX5, Amplex Red fluorescence (AID 1161); conditions: HEK293-NOX5, ionomycin, 45 min, higher = more signal
Sequence of NADPH oxidase 5 (Homo sapiens) (Q96PH1 whole entry, looked up): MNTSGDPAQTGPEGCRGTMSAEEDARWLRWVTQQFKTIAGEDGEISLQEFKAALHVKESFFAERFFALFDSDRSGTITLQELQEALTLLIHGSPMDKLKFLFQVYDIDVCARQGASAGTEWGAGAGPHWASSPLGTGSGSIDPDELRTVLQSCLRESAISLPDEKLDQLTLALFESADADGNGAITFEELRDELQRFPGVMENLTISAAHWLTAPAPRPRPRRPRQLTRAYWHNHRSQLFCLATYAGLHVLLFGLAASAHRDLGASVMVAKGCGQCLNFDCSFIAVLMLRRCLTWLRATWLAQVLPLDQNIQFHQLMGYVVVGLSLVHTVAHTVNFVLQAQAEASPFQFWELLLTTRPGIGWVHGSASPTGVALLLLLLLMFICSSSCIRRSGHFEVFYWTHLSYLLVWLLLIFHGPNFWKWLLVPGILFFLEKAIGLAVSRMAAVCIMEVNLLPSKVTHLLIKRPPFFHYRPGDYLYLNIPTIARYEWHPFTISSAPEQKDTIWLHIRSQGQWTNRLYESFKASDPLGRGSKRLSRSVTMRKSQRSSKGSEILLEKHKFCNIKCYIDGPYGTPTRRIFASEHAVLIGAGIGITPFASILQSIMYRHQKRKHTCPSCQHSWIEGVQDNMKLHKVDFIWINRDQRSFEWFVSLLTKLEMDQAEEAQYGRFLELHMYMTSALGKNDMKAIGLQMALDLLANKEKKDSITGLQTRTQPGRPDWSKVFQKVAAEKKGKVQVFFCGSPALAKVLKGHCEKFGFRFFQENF

| Compound | composite z-score [1] | z-score [2] | z-score [3] | z-score [4] | z-score [5] | composite z-score [6] | composite z-score [7] | composite z-score (Torsin-1A (Homo sapiens) [8]) | composite z-score (Torsin-1A (Homo sapiens) [9]) | composite z-score [10] | z-score [11] | composite z-score [12] | z-score [13] | z-score [14] | z-score [15] | z-score [16] | z-score [17] | z-score [18] | z-score [19] | z-score [20] |
| --- | --- | --- | --- | --- | --- | --- | --- | --- | --- | --- | --- | --- | --- | --- | --- | --- | --- | --- | --- | --- |
| CN(C)CCCNC(=O)[C@@]1(c2ccc([N+](=O)[O-])cc2)CC(=O)N(C2CCCCC2)[C@@H]1c1ccc(CO)cc1 | -0.217 | -0.406 (inactive) | 0.382 (inactive) | 0.234 (inactive) | -0.342 (inactive) | 0.494 | 0.0342 | -0.485 | -0.161 | 0.371 | 0.0097 (inactive) | 0.0793 | 1.31 (inactive) | 0.346 (inactive) | 2.09 (inactive) | -0.0633 (inactive) | -0.0223 | 1.84 (inactive) | 1.31 (inactive) | 0.787 |
| COc1ccc(C(O)C2C=CC3C(=O)N(C)C(=O)C3N2N2CCCCC2)c2ccccc12 (stereo not given) | 0.533 | 0.221 (inactive) | 0.28 (inactive) | 1.39 (inactive) | 0.426 (inactive) | 1.25 | 0.111 | 0.466 | 0.66 | -0.474 | -1.53 (inactive) | 0.517 | 1.24 (inactive) | 1.05 (inactive) | 1.01 (inactive) | 0.778 (inactive) | -1.08 | 0.273 (inactive) | -1.72 (inactive) | 1.03 |
| CCOC(=O)C[C@H]1[C@H](OC(=O)Cc2ccc3c(c2)OCO3)[C@@H](NC(=O)c2ccc3ccccc3c2)c2cc(OCCCO)ccc2N1C(=O)c1ccccc1 | 0.0819 | -0.23 (inactive) | -0.784 (inactive) | 4.07 (inactive) | 0.005 (inactive) | 0.397 | 0.0184 | 0.0289 | 0.458 | 0.601 | 1.87 (inactive) | 0.0479 | 4.03 (inactive) | 0.522 (inactive) | -0.552 (inactive) | 0.26 (inactive) | 0.0043 | -0.363 (inactive) | 0.321 (inactive) | -2.56 |
| CC(C)OC(=O)C=C1C[C@@H](c2ccccc2C(F)(F)F)O[C@@H](c2ccccc2C(F)(F)F)O1 | 0.0503 | -4.32 (inactive) | -0.0124 (inactive) | 0.0798 (inactive) | 1.22 (inactive) | 0.215 | -0.176 | 0.217 | 0.202 | 0.245 | -0.66 (inactive) | -0.0011 | 1.66 (inactive) | 1.55 (inactive) | 0.632 (inactive) | 0.659 (inactive) | -0.491 | 0.441 (inactive) | -0.64 (inactive) | -0.774 |
| CC(C)(C)OC(=O)CC[C@@]12N=C(c3ccc(OCCCO)cc3)O[C@@H]1c1ccccc1N(CCS(=O)(=O)c1ccccc1)C2=O | 0.251 | -3.45 (inactive) | 0.114 (inactive) | -0.389 (inactive) | -1.71 (inactive) | 0.901 | 0.0737 | -0.0101 | 0.537 | 1.27 | 0.864 (inactive) | 0.334 | 30.9 (active) | 27.6 (active) | 3.49 (inactive) | 8.22 (active) | 1.84 | -0.619 (inactive) | 0.801 (inactive) | -2.14 |
| CC(C)C(=C=CC[C@@H](O)c1ccccc1OCCO)CCO | -0.0322 | -3.75 (inactive) | 0.0933 (inactive) | 5.12 (inactive) | -0.366 (inactive) | 0.666 | -0.016 | -0.502 | -0.455 | 0.575 | 0.351 (inactive) | -0.0501 | 1.95 (inactive) | 0.63 (inactive) | -1.33 (inactive) | 0.428 (inactive) | 0.278 | 0.729 (inactive) | 0.147 (inactive) | -2.06 |
| CN1C(=O)C2C=CC(C(O)C3CC=CCC3)N(NC(=O)OC(C)(C)C)C2C1=O (stereo not given) | 0.154 | 0.248 (inactive) | 0.0321 (inactive) | 0.626 (inactive) | 0.257 (inactive) | 1.15 | 0.0301 | 0.665 | 1.12 | 0.737 | -1.49 (inactive) | -0.168 | 0.23 (inactive) | 0.737 (inactive) | -0.138 (inactive) | 0.312 (inactive) | -1.01 | -0.92 (inactive) | -0.861 (inactive) | -0.716 |
| CN(C)C(=O)[C@]1(Cc2ccccc2CN=[N+]=[N-])N=C(c2ccc(OCCCO)cc2)O[C@@H]1c1ccccc1CN=[N+]=[N-] | 0.49 | -5.26 (inactive) | -0.611 (inactive) | 1.31 (inactive) | -0.394 (inactive) | 0.61 | 0.461 | 1.14 | 0.917 | 1.11 | -0.214 (inactive) | 0.425 | 26.8 (active) | 13.4 (active) | 2.66 (inactive) | -0.0196 (inactive) | 1.18 | -3.36 (inactive) | -1.6 (inactive) | -1.78 |
